# TROY signal inh: inhibitors of TROY-driven NF-kB signaling, primary screen, Q293 LMP1-TROYcd cells, NF-kB luciferase, uHTS; Q293 LMP1-TROYcd NF-kB luciferase reporter, 4 h; 0.98% of 360,000 active; inhibition, % at 10 µM; AID 1347056, 2019;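 active = compounds whose plate-normalised and pattern-corrected inhibition of the luciferase reporter signal at the single screening dose is 50% or more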
# HIF-2a inh: HIF-2a reporter inhibitors, primary screen, luminescence, 786-0 RCC cells. 786-0 RCC cells HIF-2a reporter, luciferase luminescence, overnight. inhibition, % at 18.8 µM. 0.72% of 360,000 active;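 active = inhibition of the luminescence signal of 40% or more relative to plate controls, in a single-dose primary screen at 18.75 µM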
# CF NFkB inh: inhibitors of PAF-induced NF-kB signaling, primary screen, cell-based, GFP fluorescence, uHTS; KKLEB NF-kB-GFP reporter, GFP fluorescence overnight; inhibition, % at 5 µM; 0.86% of 360,000 active; AID 588850, 2011;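 active = at least 50% inhibition at 5 µM, scaled per plate between neutral and stimulator controls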;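 note: PAF is a Pseudomonas aeruginosa culture filtrate used as stimulus; plate controls were PAF-stimulated DMSO wells for no effect and unstimulated DMSO wells for full effect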
# TWEAK Fn14 block: inhibitors of TWEAK-Fn14 signaling, primary screen, luciferase reporter cells, uHTS. inhibition, % at 10 µM. 2% of 360,000 active. AID 1159606, 2016. TWEAK-stimulated Fn14 reporter cells, luciferase luminescence, 8 h; in the data active = inhibition above about 50%
# KKLEB tox: cytotoxicity in KKLEB CF airway cells, primary screen, cytotoxicity control for CF NF-kB inhibitor project, cell-based, uHTS, fluorescence assay plates; AID 602141, 2011; KKLEB CF airway cells viability, ATPlite luminescence, overnight; stronger effect = lower value; cells stimulated with P. aeruginosa culture filtrate; activity change (cytotoxicity), % at 5 µM; 0.36% of 360,000 active;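 active = corrected activity change at or below -50% at 5 µM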
# Peg3 promoter: Peg3 promoter-driven luciferase inhibitors, primary screen, cell-based, HeLa, luciferase luminescence; inhibition, % at 20 µM; 1.7% of 360,000 active; HeLa PEG-Prom luciferase reporter, overnight;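 active = inhibition of at least 50% at 20 µM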
# Numbers without * were called inactive; x = no result given. Hits are enriched below; roughly 4% of the tested compounds scored in any of these assays.
SMILES,TROY signal inh,HIF-2a inh,CF NFkB inh,TWEAK Fn14 block,KKLEB tox,Peg3 promoter
CC(Oc1ccc(Br)cc1)C(=O)Nc1nc(-c2ccccn2)cs1 (centres undefined),61*,21,15,-51,-11,40
Cc1ccc(NC2=C(Cl)C(=O)c3ccccc3C2=O)cc1,-39,-55,16,11,6,96*
O=C(NCc1ccc(F)cc1)C(C(=O)NCc1ccc(F)cc1)c1ncc(C(F)(F)F)cc1Cl,4,16,6,17,-7,15
O=C(O)c1ccc(N/N=C/c2cn(Cc3ccccc3F)c3ccccc23)cc1,31,-154,28,33,-3,-83
Cc1cccc(NC(=O)CCCN2C(=S)NC(C)(C)CC2C)c1C (centres undefined),-18,11,-6,-11,3,10
COc1ccc(OC)c(/C=N\NC(=O)c2ccc(=O)n(C)c2)c1,-5,10,-18,9,-4,12
CC(Nc1cccc2ccccc12)C(=O)N/N=C/c1ccc([N+](=O)[O-])cc1 (centres undefined),45,6,-39,100*,4,39
CC1Cc2ccccc2N1S(=O)(=O)c1cccc(C(=O)NCc2ccccn2)c1 (centres undefined),-2,12,8,7,-12,4
Clc1ccc(Nc2ncnc3c2cnn3-c2ccccc2)cc1,-12,-310,-7,46,19,-289
O=C(Cn1nnc(-c2ccccc2F)n1)NCCc1ccccc1,-7,-2,0,-20,4,7
CC1CCC/C(=C\c2ccc(O)cc2)C1=O (centres undefined),-43,-13,6,-14,2,-36
CC(C)C(NC(=O)C12CC3CC(CC(C3)C1)C2)C(=O)N/N=C/C1=C(N2CCOCC2)C(=C\c2ccc([N+](=O)[O-])cc2)/CC1 (centres undefined),-3,5,91*,-2,-100*,30
CCOC(=O)c1c(NC(=O)COc2cccc3c2CCN(C)C3=O)sc2c1CCC2,39,7,0,73*,-3,40
COc1ccc(OCC(=O)NC2CC(C)(C)NC(C)(C)C2)cc1,63*,-1,1,65*,6,4
COc1ccc(-n2ncc3c(N4CCC(C)CC4)ncnc32)cc1,69*,-21,-9,66*,-2,-66
O=C(CCS(=O)(=O)c1ccccc1)Nc1cccc(-c2nc3ccccc3s2)c1,57*,-305,-88,87*,26,-101
Cc1ccc(OCc2nc(C#N)c(N3CCN(Cc4ccccc4)CC3)o2)cc1,-8,11,8,103*,6,25
Cc1ccnc(NC(=O)c2ccc(C(=O)c3ccccc3)cc2)c1,61*,18,-25,88*,-6,-13
CCOc1nc(N2CCCCC2)nc(-n2cc(-c3ccccc3)nn2)n1,x,16,-4,72*,1,12
CCOc1ccccc1Nc1nc2ccccc2[nH]1,-11,-70,8,-5,0,-27
Cc1cc(C)c2oc(C(=O)N(Cc3ccccc3)c3ccccn3)cc(=O)c2c1,-8,20,22,-3,-18,18
Cc1ccc(C)c(S(=O)(=O)N2CCN(C(=O)CNC(=O)c3sc4ccccc4c3Cl)CC2)c1,-13,6,11,-28,-18,3
COC(=O)CN1C(=O)N(c2ccccc2)C(N(O)C(=O)Nc2ccccc2)C1(C)C (centres undefined),-27,-30,3,0,-9,-9
C=CCn1c(=O)/c(=C/c2cc(OC)c(OC)c(OC)c2)s/c1=C(/C#N)c1nc2ccccc2n1C,0,12,5,40,-50*,30
Cc1cccnc1Nc1nc(-c2ccccn2)cs1,-29,-180,9,101*,5,-128
CCn1c(SCC(=O)Nc2ccccc2C)nnc1-c1ccccc1O,3,-1,-6,12,0,16
CC(=O)NCc1ccc(C(=O)CCl)s1,-5,18,9,2,-26,69*
